Assay results taken from the supplement of paper PMC6555819.

tested on: PPARg:RXRa 270nM:90nM, anti-RXR (NR concentration 270 nM, RXRa partner concentration 90 nM); experiment: PBM binding z-score (relative to random genomic background probes); higher = stronger binding; sequences stand for … in GC…GCGATTGACAGCGTAGAATGAAGG
How it was run: (§1)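 On custom Agilent 4×180K arrays, double-stranded probes with 34-nt variable regions carried direct-repeat seeds, single-nucleotide variants, half-site ablations or random human genomic background. Ligand-free nuclear receptor dimers were applied for 1 h, and binding was read with antibodies against each partner (one per run). Binding z-scores come from regression-normalized fluorescence, with the random background probes as reference.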

**Q.** How did the PBM binding z-score turn out when TCTCGGAGGACACGATGGTCAGAGCTTTCCAGAG was run?
**A.** 0.7

**Q.** Which PBM binding z-score does the source give for GCTTACGGATCAAAGGTTATAGCATGAATAGAAT here?
**A.** 6.43

**Q.** CTACCAAGGTGAACAAGGTCGTCGATTACTATTC was tested. Which PBM binding z-score did it give?
**A.** 1.59

**Q.** How did the PBM binding z-score turn out when AATACAGGGTCATCGTAGGCCAGTGTACGCACAG was run?
**A.** 5.88

**Q.** Which PBM binding z-score does the source give for CCTGCTAGGTCATGGTCAGATAATCTACAGTATG here?
**A.** 2.71

**Q.** With CGAACTAGGTCAAAGGTCAAAGTCGAGCCAACCA as the sequence, how does the PBM binding z-score read?
**A.** 11.4

**Q.** How did the PBM binding z-score turn out when AATACAGGGTCATTGTAGGCCAGAGTACGCACAG was run?
**A.** 5.54

**Q.** With AGAATGAGGTTATACGTAGATCAGGGATGAAAGT as the sequence, how does the PBM binding z-score read?
**A.** 2.01

**Q.** Which PBM binding z-score does the source give for ATCGAAAGGTCGAGGTGAGTTTAGAGAAAGGGAA here?
**A.** 3.81

**Q.** How did the PBM binding z-score turn out when TGAATGAGGTGATAAGATCAGGGAACGTTGCAAA was run?
**A.** 1.24

**Q.** For ATCGAAAGGTCGAAGGTTAGTATACCCACCCGAA, which PBM binding z-score is on record?
**A.** 5.12

**Q.** How did the PBM binding z-score turn out when TCATATAGGTAAAGGGTGAAAGTCGGTGTGGTAA was run?
**A.** 7.21

**Q.** How did the PBM binding z-score turn out when CCTTACGGGTCAAGGTTATAGCGCGGGTGGTACG was run?
**A.** 4.41

**Q.** For CATCCAAGGTCAGAGAGGTCAGTGAATGCCGAGT, which PBM binding z-score is on record?
**A.** 4.43

**Q.** CCTTACGGGGCACTGACAGGTTATAGCATTTGGA was tested. Which PBM binding z-score did it give?
**A.** -0.156

**Q.** With TGAATGAGGTTAAAAATCAGGGAACGTGGCGTCG as the sequence, how does the PBM binding z-score read?
**A.** 2.33

**Q.** TTACCAAGGTGAAAGGTTGTTGATGCACGCCTTG was tested. Which PBM binding z-score did it give?
**A.** 6.02

**Q.** For CCTAGCAGGCCCGGGTCACTCAAGCATTTCGCTT, which PBM binding z-score is on record?
**A.** 0.755

**Q.** AGTCAAAGTTCACCAGGTAACGTAAGATTCAGCT was tested. Which PBM binding z-score did it give?
**A.** 6.68

**Q.** TCTTGTAGATCAAGCCGGTTAAGAAAGCCTGAGT was tested. Which PBM binding z-score did it give?
**A.** 1.31

**Q.** TCGAGTAGGTTAGGGGCCTTCAGAATGGCGTCGA was tested. Which PBM binding z-score did it give?
**A.** 2.19

**Q.** For GCTGGGAGGACAAGGTCAGAGCTTTGTCCGTAGA, which PBM binding z-score is on record?
**A.** 1.28

**Q.** With CCTTAAGGGTCAAGGTTATAGCACGGGTGGTACG as the sequence, how does the PBM binding z-score read?
**A.** 5.97

**Q.** For GCGAGCAGGCCATTTGGGTCACTCAATGACGGGC, which PBM binding z-score is on record?
**A.** 0.408

**Q.** For CGAACTAGGTCATCTAGGACAGTGAATACATTGA, which PBM binding z-score is on record?
**A.** 6.44

**Q.** With CCAGACAGGTGAAAGGTACCTCAGTCTGGTACGC as the sequence, how does the PBM binding z-score read?
**A.** 4.94

**Q.** GCAGACAGGTAAAACGCAGGTAACTCAGGGTGGC was tested. Which PBM binding z-score did it give?
**A.** -0.433

**Q.** CCTCGCAGGCCAATCTGGGTCACTCAAGGCTTGA was tested. Which PBM binding z-score did it give?
**A.** 2.28

**Q.** For GGAACGAGGGCATTCTAGTTGATAGCATGGCGAT, which PBM binding z-score is on record?
**A.** 0.642

**Q.** For CCTACTAGGCCATTCAGAGGTCATTGATCATATG, which PBM binding z-score is on record?
**A.** 3.87

**Q.** AGAACGACGGCACGCTGAGTTGATAGCAGAGTAG was tested. Which PBM binding z-score did it give?
**A.** -0.503

**Q.** With TCTGCTAGGTTAGTTGGTCAGCTAACGAGCTGCC as the sequence, how does the PBM binding z-score read?
**A.** 0.707

**Q.** With ATCTCTAGGTAACAAGTTCAGTGTAAGAGAGGAC as the sequence, how does the PBM binding z-score read?
**A.** 2.11

**Q.** How did the PBM binding z-score turn out when ATCGAAAGGTCGTGAGGTGAGTAGACAGAAAGGC was run?
**A.** 4.25

**Q.** For CCTACTGGGCCACGAAAGCTCATTGATTCAGTGA, which PBM binding z-score is on record?
**A.** 1.15

**Q.** How did the PBM binding z-score turn out when AGAACGAGGGCAATGAGTTGATGGCACGGGTGGC was run?
**A.** 0.598

**Q.** How did the PBM binding z-score turn out when CCTACTGGGCCAAGGTTATTGATCAGTCAAAGCA was run?
**A.** 3.06

**Q.** With CCTTACGGGTCAAGGTTTTAGCACGGGTGGTACG as the sequence, how does the PBM binding z-score read?
**A.** 4.44

**Q.** TCTTGTAGACCAATAGAGGTTAAGAAAGTGCGCT was tested. Which PBM binding z-score did it give?
**A.** 1.69

**Q.** How did the PBM binding z-score turn out when ACAGACAGGTGAGTGAAGGTAACTTAGCTGGACG was run?
**A.** -0.15

tested on: PPARg:RXRa 30nM:10nM, anti-RXR (NR concentration 30 nM, RXRa partner concentration 10 nM); experiment: as above
How it was run: as §1

**Q.** For TCTCGGAGGACACGATGGTCAGAGCTTTCCAGAG, which PBM binding z-score is on record?
**A.** 1.73

**Q.** For GCTTACGGATCAAAGGTTATAGCATGAATAGAAT, which PBM binding z-score is on record?
**A.** 4.61

**Q.** With CTACCAAGGTGAACAAGGTCGTCGATTACTATTC as the sequence, how does the PBM binding z-score read?
**A.** 0.0715

**Q.** How did the PBM binding z-score turn out when AATACAGGGTCATCGTAGGCCAGTGTACGCACAG was run?
**A.** 3.01

**Q.** Which PBM binding z-score does the source give for CCTGCTAGGTCATGGTCAGATAATCTACAGTATG here?
**A.** 0.675

**Q.** How did the PBM binding z-score turn out when CGAACTAGGTCAAAGGTCAAAGTCGAGCCAACCA was run?
**A.** 14.7

**Q.** Which PBM binding z-score does the source give for AATACAGGGTCATTGTAGGCCAGAGTACGCACAG here?
**A.** 2.4

**Q.** With AGAATGAGGTTATACGTAGATCAGGGATGAAAGT as the sequence, how does the PBM binding z-score read?
**A.** 0.736

**Q.** For ATCGAAAGGTCGAGGTGAGTTTAGAGAAAGGGAA, which PBM binding z-score is on record?
**A.** 1.16

**Q.** With TGAATGAGGTGATAAGATCAGGGAACGTTGCAAA as the sequence, how does the PBM binding z-score read?
**A.** 0.758

**Q.** ATCGAAAGGTCGAAGGTTAGTATACCCACCCGAA was tested. Which PBM binding z-score did it give?
**A.** 2.51

**Q.** Which PBM binding z-score does the source give for TCATATAGGTAAAGGGTGAAAGTCGGTGTGGTAA here?
**A.** 7.16

**Q.** CCTTACGGGTCAAGGTTATAGCGCGGGTGGTACG was tested. Which PBM binding z-score did it give?
**A.** 1.73

**Q.** For CATCCAAGGTCAGAGAGGTCAGTGAATGCCGAGT, which PBM binding z-score is on record?
**A.** 1.5

**Q.** Which PBM binding z-score does the source give for CCTTACGGGGCACTGACAGGTTATAGCATTTGGA here?
**A.** -0.0268

**Q.** With TGAATGAGGTTAAAAATCAGGGAACGTGGCGTCG as the sequence, how does the PBM binding z-score read?
**A.** 1.16

**Q.** How did the PBM binding z-score turn out when TTACCAAGGTGAAAGGTTGTTGATGCACGCCTTG was run?
**A.** 4.55

**Q.** How did the PBM binding z-score turn out when CCTAGCAGGCCCGGGTCACTCAAGCATTTCGCTT was run?
**A.** -0.825

**Q.** With AGTCAAAGTTCACCAGGTAACGTAAGATTCAGCT as the sequence, how does the PBM binding z-score read?
**A.** 3.83

**Q.** TCTTGTAGATCAAGCCGGTTAAGAAAGCCTGAGT was tested. Which PBM binding z-score did it give?
**A.** 2.88

**Q.** For TCGAGTAGGTTAGGGGCCTTCAGAATGGCGTCGA, which PBM binding z-score is on record?
**A.** 0.926

**Q.** GCTGGGAGGACAAGGTCAGAGCTTTGTCCGTAGA was tested. Which PBM binding z-score did it give?
**A.** -0.497

**Q.** For CCTTAAGGGTCAAGGTTATAGCACGGGTGGTACG, which PBM binding z-score is on record?
**A.** 2.96

**Q.** Which PBM binding z-score does the source give for GCGAGCAGGCCATTTGGGTCACTCAATGACGGGC here?
**A.** -0.542

**Q.** For CGAACTAGGTCATCTAGGACAGTGAATACATTGA, which PBM binding z-score is on record?
**A.** 3.66

**Q.** For CCAGACAGGTGAAAGGTACCTCAGTCTGGTACGC, which PBM binding z-score is on record?
**A.** 2.26

**Q.** GCAGACAGGTAAAACGCAGGTAACTCAGGGTGGC was tested. Which PBM binding z-score did it give?
**A.** -0.834

**Q.** CCTCGCAGGCCAATCTGGGTCACTCAAGGCTTGA was tested. Which PBM binding z-score did it give?
**A.** -0.176

**Q.** Which PBM binding z-score does the source give for GGAACGAGGGCATTCTAGTTGATAGCATGGCGAT here?
**A.** -0.247

**Q.** Which PBM binding z-score does the source give for CCTACTAGGCCATTCAGAGGTCATTGATCATATG here?
**A.** 1.41

**Q.** With AGAACGACGGCACGCTGAGTTGATAGCAGAGTAG as the sequence, how does the PBM binding z-score read?
**A.** -0.345

**Q.** With TCTGCTAGGTTAGTTGGTCAGCTAACGAGCTGCC as the sequence, how does the PBM binding z-score read?
**A.** 0.944

**Q.** Which PBM binding z-score does the source give for ATCTCTAGGTAACAAGTTCAGTGTAAGAGAGGAC here?
**A.** 0.896

**Q.** How did the PBM binding z-score turn out when ATCGAAAGGTCGTGAGGTGAGTAGACAGAAAGGC was run?
**A.** 1.29

**Q.** CCTACTGGGCCACGAAAGCTCATTGATTCAGTGA was tested. Which PBM binding z-score did it give?
**A.** -0.145

**Q.** How did the PBM binding z-score turn out when AGAACGAGGGCAATGAGTTGATGGCACGGGTGGC was run?
**A.** -0.239

**Q.** Which PBM binding z-score does the source give for CCTACTGGGCCAAGGTTATTGATCAGTCAAAGCA here?
**A.** 0.701

**Q.** With CCTTACGGGTCAAGGTTTTAGCACGGGTGGTACG as the sequence, how does the PBM binding z-score read?
**A.** 1.43

**Q.** TCTTGTAGACCAATAGAGGTTAAGAAAGTGCGCT was tested. Which PBM binding z-score did it give?
**A.** 2.88

**Q.** How did the PBM binding z-score turn out when ACAGACAGGTGAGTGAAGGTAACTTAGCTGGACG was run?
**A.** -0.0448
